Assays:
Assay in all cases: DAPPL (digital affinity profiling via proximity ligation, sequencing); 10 mM Tris-HCl pH 7.5, 50 mM NaCl, 1 mM DTT, 4% glycerol, room temperature, 30 min; GST-TFs on glutathione beads, 16-mer random dsDNA library, 0.1% formaldehyde crosslink after washing; high values mean tight binding
FLI1 = target: T1, FLI1 (Homo sapiens, UniProt Q01543 1-452); details: protein: recombinant; tags: N-terminal GST; dsDNA, one strand shown
T1 sequence: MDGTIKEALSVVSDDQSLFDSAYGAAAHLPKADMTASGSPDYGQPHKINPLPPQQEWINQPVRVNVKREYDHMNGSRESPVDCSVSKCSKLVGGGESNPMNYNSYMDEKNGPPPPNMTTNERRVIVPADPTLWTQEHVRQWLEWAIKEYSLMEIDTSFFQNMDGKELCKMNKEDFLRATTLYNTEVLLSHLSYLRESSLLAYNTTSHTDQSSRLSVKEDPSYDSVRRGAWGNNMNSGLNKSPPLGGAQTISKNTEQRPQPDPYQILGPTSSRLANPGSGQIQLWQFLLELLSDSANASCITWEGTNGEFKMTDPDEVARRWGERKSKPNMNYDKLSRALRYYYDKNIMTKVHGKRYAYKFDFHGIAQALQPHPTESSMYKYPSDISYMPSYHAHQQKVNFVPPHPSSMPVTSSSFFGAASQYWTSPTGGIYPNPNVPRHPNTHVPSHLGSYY
Method in brief: (§1)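 A tag-only sample was pooled with DNA-barcoded human transcription factors that had been expressed in yeast as GST fusions and captured on glutathione beads. The pools were incubated for 30 min at room temperature with 200 nmole of a random double-stranded 16-mer DNA library in Tris/NaCl/DTT/glycerol buffer, then washed, crosslinked with 0.1% formaldehyde, proximity-ligated (BsaI/T4 ligase, 1 h, 37 °C), PCR-amplified and sequenced on an Illumina NextSeq500. Binding signal is each hexamer's read frequency for a factor divided by its frequency for the tag-only sample.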

ELK1 = target: T2, ELK1 (Homo sapiens, UniProt P19419 1-428); details: protein: recombinant; tags: N-terminal GST; dsDNA, one strand shown
T2 sequence: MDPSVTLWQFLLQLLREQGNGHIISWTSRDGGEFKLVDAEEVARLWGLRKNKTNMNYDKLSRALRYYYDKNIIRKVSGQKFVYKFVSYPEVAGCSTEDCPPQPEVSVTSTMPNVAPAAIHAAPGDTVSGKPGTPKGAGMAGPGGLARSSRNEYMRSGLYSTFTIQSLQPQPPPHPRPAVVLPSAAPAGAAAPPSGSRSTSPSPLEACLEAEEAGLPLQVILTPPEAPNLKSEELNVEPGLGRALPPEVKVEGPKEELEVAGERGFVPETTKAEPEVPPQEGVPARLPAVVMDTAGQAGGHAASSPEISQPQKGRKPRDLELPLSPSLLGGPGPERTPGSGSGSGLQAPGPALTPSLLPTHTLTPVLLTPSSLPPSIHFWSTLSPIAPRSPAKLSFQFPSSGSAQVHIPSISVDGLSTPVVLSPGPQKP
Method in brief: as §1

GABPA = target: T3, GABPA (Homo sapiens, UniProt Q06546 1-454); details: protein: recombinant; tags: N-terminal GST; dsDNA, one strand shown
T3 sequence: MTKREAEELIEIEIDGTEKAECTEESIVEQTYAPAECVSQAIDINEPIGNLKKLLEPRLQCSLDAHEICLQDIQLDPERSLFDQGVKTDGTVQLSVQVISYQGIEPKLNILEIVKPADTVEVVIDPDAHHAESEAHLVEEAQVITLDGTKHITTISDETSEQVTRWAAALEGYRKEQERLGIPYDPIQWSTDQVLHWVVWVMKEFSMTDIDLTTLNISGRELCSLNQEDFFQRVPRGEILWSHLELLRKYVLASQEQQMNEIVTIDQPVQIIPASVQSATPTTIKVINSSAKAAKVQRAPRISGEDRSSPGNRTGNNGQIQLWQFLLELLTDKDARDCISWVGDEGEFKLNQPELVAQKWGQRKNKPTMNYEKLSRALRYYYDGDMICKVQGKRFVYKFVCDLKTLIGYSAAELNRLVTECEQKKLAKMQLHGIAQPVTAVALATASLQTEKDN
Method in brief: as §1

ERG = target: T4, ERG (Homo sapiens, UniProt P11308 1-479); details: protein: recombinant; tags: N-terminal GST; dsDNA, one strand shown
T4 sequence: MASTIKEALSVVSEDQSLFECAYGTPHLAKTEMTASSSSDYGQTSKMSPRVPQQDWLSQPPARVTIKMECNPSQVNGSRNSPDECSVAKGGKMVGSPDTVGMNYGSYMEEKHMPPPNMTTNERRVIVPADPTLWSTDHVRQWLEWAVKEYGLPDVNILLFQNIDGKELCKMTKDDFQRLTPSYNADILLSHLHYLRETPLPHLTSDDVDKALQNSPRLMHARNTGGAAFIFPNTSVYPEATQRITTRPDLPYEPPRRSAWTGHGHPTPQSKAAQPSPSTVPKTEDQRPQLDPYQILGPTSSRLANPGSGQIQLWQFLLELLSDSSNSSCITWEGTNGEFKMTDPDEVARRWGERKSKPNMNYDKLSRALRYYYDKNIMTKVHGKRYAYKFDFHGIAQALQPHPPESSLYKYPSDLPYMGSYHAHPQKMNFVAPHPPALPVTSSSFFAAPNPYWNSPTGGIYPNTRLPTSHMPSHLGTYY
Method in brief: as §1

ELF1 = ELF1 (Homo sapiens, UniProt P32519 1-619); details: protein: recombinant; tags: N-terminal GST; dsDNA, one strand shown
Chain of ELF1 (P32519 whole entry): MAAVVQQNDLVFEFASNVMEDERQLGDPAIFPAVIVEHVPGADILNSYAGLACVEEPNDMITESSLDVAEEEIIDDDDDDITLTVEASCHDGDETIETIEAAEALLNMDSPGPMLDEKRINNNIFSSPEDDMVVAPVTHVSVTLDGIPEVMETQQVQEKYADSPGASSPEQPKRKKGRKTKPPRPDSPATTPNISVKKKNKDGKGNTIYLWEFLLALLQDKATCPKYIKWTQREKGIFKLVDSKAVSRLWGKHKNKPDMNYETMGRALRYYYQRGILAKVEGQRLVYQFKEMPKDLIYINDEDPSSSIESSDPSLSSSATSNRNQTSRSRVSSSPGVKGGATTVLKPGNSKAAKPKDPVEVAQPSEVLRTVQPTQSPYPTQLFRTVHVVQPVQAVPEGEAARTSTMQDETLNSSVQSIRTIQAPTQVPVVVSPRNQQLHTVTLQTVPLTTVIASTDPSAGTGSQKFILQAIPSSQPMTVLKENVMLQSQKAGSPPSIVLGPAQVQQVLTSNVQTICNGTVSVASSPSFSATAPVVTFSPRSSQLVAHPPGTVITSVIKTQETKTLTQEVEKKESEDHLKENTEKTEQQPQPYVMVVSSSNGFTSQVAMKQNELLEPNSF
Method in brief: as §1

EHF = target: T5, EHF (Homo sapiens, UniProt Q9NZC4 1-300); details: protein: recombinant; tags: N-terminal GST; dsDNA, one strand shown
T5 sequence: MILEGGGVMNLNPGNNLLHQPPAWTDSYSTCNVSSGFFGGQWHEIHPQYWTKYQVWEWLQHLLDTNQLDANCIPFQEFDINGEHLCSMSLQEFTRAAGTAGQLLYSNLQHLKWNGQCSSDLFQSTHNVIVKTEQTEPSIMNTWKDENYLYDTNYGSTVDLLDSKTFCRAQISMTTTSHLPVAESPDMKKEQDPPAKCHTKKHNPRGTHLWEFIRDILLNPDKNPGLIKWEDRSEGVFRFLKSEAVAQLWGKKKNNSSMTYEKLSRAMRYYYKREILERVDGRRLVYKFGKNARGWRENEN
Method in brief: as §1

SPI1 = SPI1 (Homo sapiens, UniProt P17947 1-270); details: protein: recombinant; tags: N-terminal GST; dsDNA, one strand shown
Method in brief: as §1

SPIB = SPIB (Homo sapiens, UniProt Q01892 1-262); details: protein: recombinant; tags: N-terminal GST; dsDNA, one strand shown
Chain of SPIB (Q01892 whole entry): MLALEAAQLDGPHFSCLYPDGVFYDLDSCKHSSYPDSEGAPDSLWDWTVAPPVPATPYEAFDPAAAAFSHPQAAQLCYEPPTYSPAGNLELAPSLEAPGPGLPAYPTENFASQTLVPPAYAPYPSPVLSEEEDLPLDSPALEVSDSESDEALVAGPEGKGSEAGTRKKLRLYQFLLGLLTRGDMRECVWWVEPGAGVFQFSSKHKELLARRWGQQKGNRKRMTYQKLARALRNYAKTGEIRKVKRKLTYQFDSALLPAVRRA
Method in brief: as §1

ELK3 = target: T6, ELK3 (Homo sapiens, UniProt P41970 1-407); details: protein: recombinant; tags: N-terminal GST; dsDNA, one strand shown
T6 sequence: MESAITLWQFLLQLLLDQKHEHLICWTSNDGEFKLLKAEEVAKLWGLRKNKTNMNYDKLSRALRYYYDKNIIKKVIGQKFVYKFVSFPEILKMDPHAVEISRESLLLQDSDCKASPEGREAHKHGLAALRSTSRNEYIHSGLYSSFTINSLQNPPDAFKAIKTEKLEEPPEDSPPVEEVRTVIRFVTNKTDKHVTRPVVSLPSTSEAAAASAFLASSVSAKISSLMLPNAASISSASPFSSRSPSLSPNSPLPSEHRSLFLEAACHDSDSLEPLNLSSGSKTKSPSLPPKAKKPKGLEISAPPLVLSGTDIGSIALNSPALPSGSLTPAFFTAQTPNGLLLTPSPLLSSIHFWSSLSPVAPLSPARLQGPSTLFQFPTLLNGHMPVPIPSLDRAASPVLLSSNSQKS
Method in brief: as §1

FEV = target: T7, FEV (Homo sapiens, UniProt Q99581 1-238); details: protein: recombinant; tags: N-terminal GST; dsDNA, one strand shown
T7 sequence: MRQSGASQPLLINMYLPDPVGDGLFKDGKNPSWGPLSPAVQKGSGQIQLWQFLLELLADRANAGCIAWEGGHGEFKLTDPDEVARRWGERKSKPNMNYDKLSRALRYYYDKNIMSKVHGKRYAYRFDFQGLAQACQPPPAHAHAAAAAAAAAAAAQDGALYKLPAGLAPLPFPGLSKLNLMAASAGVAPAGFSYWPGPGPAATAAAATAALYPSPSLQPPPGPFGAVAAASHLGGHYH
Method in brief: as §1

ETV5 = ETV5 (Homo sapiens, UniProt P41161 1-510); details: protein: recombinant; tags: N-terminal GST; dsDNA, one strand shown
Chain of ETV5 (P41161 whole entry): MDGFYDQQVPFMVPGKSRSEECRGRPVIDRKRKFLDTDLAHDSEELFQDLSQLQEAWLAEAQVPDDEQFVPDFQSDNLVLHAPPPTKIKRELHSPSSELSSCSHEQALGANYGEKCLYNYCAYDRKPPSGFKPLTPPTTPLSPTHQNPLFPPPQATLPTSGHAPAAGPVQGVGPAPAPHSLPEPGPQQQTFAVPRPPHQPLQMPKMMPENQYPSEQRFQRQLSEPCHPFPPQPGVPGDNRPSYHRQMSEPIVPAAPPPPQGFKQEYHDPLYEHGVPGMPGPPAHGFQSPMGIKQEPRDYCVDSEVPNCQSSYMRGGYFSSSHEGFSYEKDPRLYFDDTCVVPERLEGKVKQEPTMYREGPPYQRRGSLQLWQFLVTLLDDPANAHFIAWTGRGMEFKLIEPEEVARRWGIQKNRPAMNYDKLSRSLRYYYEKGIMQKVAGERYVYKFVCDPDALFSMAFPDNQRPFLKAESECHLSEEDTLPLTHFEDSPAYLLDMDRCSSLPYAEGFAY
Method in brief: as §1

HSF1 = HSF1 (Homo sapiens, UniProt Q00613 1-529); details: protein: recombinant; tags: N-terminal GST; chain copies: 3; dsDNA, one strand shown
Chain of HSF1 (Q00613 whole entry): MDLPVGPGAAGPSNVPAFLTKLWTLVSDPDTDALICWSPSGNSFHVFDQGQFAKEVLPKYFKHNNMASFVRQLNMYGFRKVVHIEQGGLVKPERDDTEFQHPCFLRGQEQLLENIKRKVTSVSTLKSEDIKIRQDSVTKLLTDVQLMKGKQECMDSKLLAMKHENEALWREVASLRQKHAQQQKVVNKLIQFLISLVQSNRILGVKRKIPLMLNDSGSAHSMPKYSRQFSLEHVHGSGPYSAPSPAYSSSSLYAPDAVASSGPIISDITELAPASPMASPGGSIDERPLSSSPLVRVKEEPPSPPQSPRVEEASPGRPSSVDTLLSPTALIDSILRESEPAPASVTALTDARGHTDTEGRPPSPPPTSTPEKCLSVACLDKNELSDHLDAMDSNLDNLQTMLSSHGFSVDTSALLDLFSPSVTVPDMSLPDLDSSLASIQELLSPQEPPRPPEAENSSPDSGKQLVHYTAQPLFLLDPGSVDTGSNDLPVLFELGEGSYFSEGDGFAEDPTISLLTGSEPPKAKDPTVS
Method in brief: as §1

SPIC = target: T8, SPIC (Homo sapiens, UniProt Q8N5J4 1-248); details: protein: recombinant; tags: N-terminal GST; dsDNA, one strand shown
T8 sequence: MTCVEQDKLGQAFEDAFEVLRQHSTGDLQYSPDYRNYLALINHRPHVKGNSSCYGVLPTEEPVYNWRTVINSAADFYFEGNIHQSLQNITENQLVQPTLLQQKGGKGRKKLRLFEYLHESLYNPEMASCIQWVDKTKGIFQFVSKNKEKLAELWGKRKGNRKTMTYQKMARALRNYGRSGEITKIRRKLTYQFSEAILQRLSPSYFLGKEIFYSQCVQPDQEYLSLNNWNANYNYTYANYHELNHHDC
Method in brief: as §1

ELF4 = ELF4 (Homo sapiens, UniProt Q99607 1-663); details: protein: recombinant; tags: N-terminal GST; dsDNA, one strand shown
Chain of ELF4 (Q99607 whole entry): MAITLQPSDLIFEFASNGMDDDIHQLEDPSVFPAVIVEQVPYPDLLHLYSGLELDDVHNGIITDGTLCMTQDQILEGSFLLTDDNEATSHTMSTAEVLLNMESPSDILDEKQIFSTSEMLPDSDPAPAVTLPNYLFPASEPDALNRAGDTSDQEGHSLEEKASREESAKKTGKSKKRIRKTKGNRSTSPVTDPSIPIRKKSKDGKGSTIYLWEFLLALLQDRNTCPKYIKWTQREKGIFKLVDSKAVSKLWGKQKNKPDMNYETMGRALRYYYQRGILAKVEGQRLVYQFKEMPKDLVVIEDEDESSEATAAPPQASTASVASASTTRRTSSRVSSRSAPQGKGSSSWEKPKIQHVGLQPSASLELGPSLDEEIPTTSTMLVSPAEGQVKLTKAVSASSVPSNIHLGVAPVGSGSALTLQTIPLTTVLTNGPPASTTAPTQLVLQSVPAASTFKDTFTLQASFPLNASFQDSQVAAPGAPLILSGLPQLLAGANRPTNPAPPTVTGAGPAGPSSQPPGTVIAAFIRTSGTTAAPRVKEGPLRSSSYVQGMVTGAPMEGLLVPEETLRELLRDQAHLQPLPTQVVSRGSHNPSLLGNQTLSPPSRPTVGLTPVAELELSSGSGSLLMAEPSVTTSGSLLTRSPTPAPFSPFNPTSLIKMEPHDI
Method in brief: as §1

ELK4 = target: T9, ELK4 (Homo sapiens, UniProt P28324-2 1-405); details: protein: recombinant; tags: N-terminal GST; dsDNA, one strand shown
T9 sequence: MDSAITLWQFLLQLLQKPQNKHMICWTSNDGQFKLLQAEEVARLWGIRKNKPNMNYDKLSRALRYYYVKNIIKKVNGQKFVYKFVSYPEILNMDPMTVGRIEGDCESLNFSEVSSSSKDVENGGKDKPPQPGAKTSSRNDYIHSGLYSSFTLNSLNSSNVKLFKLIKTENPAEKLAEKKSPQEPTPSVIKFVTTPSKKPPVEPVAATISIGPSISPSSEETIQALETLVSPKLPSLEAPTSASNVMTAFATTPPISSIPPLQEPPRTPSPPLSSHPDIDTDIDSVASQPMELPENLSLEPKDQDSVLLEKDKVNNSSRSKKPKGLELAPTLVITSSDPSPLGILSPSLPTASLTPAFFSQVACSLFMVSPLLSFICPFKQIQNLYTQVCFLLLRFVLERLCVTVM
Method in brief: as §1

ETV2 = target: T10, ETV2 (Homo sapiens, UniProt O00321 1-342); details: protein: recombinant; tags: N-terminal GST; dsDNA, one strand shown
T10 sequence: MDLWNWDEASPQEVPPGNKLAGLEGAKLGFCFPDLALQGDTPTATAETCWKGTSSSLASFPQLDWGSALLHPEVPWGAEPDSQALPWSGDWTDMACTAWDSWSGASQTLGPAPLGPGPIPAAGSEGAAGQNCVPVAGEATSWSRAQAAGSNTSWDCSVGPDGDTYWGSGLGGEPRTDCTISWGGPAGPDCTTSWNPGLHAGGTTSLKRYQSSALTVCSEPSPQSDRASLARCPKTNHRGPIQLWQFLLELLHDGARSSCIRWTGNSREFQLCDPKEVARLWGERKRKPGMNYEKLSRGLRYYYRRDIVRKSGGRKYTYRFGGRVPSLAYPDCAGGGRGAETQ
Method in brief: as §1

ELF3 = target: T11, ELF3 (Homo sapiens, UniProt P78545 1-371); details: protein: recombinant; tags: N-terminal GST; dsDNA, one strand shown
T11 sequence: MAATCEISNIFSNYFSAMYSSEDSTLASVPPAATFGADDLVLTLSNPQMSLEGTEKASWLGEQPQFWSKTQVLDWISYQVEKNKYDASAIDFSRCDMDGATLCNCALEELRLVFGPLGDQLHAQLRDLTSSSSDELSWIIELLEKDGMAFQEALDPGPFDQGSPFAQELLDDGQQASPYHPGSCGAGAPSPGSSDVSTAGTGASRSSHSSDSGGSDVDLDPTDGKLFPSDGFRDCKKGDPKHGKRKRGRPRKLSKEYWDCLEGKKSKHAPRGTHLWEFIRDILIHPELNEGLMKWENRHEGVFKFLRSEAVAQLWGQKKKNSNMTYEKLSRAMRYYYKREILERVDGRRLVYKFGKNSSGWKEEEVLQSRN
Method in brief: as §1

CRX = CRX (Homo sapiens, UniProt O43186 1-299); details: protein: recombinant; tags: N-terminal GST; dsDNA, one strand shown
Chain of CRX (O43186 whole entry): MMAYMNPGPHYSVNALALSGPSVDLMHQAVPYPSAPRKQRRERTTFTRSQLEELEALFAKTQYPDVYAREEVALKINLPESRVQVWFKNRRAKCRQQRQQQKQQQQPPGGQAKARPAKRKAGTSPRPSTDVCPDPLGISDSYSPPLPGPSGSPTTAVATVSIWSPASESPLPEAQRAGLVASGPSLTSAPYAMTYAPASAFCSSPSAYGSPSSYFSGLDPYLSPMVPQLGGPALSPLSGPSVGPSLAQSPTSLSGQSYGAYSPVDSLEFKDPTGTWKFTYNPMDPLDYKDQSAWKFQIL
Method in brief: as §1

ETV1 = ETV1 (Homo sapiens, UniProt P50549 1-477); details: protein: recombinant; tags: N-terminal GST; dsDNA, one strand shown
Chain of ETV1 (P50549 whole entry): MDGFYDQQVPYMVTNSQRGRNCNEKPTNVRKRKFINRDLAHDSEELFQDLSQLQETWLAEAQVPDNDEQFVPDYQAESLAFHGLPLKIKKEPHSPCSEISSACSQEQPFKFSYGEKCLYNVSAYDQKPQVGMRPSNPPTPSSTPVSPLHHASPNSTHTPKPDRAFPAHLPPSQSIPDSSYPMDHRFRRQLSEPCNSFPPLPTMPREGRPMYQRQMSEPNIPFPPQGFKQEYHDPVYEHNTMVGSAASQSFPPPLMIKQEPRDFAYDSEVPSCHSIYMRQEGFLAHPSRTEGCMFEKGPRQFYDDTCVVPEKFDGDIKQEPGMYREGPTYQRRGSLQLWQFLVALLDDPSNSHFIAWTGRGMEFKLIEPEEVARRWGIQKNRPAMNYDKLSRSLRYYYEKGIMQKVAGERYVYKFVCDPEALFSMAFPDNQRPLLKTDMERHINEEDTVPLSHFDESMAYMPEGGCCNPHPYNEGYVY
Method in brief: as §1

## CCATAA
FLI1
  binding signal: 1.15 fold enrichment (6-mer frequency, TF over GST control)
ELK1
  binding signal: 1.15 fold enrichment (6-mer frequency, TF over GST control)
GABPA
  binding signal: 1.19 fold enrichment (6-mer frequency, TF over GST control)
ERG
  binding signal: 1.17 fold enrichment (6-mer frequency, TF over GST control)
ELF1
  binding signal: 1.15 fold enrichment (6-mer frequency, TF over GST control)
EHF
  binding signal: 1.05 fold enrichment (6-mer frequency, TF over GST control)
SPI1
  binding signal: 1.17 fold enrichment (6-mer frequency, TF over GST control)
SPIB
  binding signal: 1.16 fold enrichment (6-mer frequency, TF over GST control)
ELK3
  binding signal: 1.22 fold enrichment (6-mer frequency, TF over GST control)
FEV
  binding signal: 1.11 fold enrichment (6-mer frequency, TF over GST control)
ETV5
  binding signal: 1.12 fold enrichment (6-mer frequency, TF over GST control)
HSF1
  binding signal: 1.29 fold enrichment (6-mer frequency, TF over GST control)
SPIC
  binding signal: 1.33 fold enrichment (6-mer frequency, TF over GST control)
ELF4
  binding signal: 1.19 fold enrichment (6-mer frequency, TF over GST control)
ELK4
  binding signal: 1.11 fold enrichment (6-mer frequency, TF over GST control)
ETV2
  binding signal: 1.24 fold enrichment (6-mer frequency, TF over GST control)
ELF3
  binding signal: 1.07 fold enrichment (6-mer frequency, TF over GST control)
CRX
  binding signal: 1.64 fold enrichment (6-mer frequency, TF over GST control)
ETV1
  binding signal: 1.23 fold enrichment (6-mer frequency, TF over GST control)

Source: article PMC7862700, “An all-to-all approach to the identification of sequence-specific readers for epigenetic DNA modifications on cytosine”
